Assay results from PubChem BioAssay.
Records with an inconclusive call do not appear. Active and inactive are the calls of the source.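 How the source made its calls, unless noted: active means viability at or below 30% in both replicate assays; inconclusive means viability at or below 30% in just one of the two assays; inactive means the rest.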

Key:
[1] = Her2 expression decrease, cell viability multiplex – SKBR3 breast tumor cells, AlphaScreen, ATP viability, primary screen (AID 461;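 active means Her2 level under about 52% in both replicate screens, with viability over 70% of control, limit read from the data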;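 on Her2 level: lower value means less Her2 protein in the cells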;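 on viability: percent of carrier control wells set as 100% viability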); conditions: SKBR3 Her2 protein level, 18-24 h, measured here: SKBR3 viability, ATP luminescence, at 10 µM
[2] = biological target: Receptor tyrosine-protein kinase erbB-2 (Homo sapiens) (UniProt P04626); assay: as above; conditions: 18-24 h, at 10 µM, stronger effect = lower value
Sequence of Receptor tyrosine-protein kinase erbB-2 (Homo sapiens) (P04626 whole entry, looked up): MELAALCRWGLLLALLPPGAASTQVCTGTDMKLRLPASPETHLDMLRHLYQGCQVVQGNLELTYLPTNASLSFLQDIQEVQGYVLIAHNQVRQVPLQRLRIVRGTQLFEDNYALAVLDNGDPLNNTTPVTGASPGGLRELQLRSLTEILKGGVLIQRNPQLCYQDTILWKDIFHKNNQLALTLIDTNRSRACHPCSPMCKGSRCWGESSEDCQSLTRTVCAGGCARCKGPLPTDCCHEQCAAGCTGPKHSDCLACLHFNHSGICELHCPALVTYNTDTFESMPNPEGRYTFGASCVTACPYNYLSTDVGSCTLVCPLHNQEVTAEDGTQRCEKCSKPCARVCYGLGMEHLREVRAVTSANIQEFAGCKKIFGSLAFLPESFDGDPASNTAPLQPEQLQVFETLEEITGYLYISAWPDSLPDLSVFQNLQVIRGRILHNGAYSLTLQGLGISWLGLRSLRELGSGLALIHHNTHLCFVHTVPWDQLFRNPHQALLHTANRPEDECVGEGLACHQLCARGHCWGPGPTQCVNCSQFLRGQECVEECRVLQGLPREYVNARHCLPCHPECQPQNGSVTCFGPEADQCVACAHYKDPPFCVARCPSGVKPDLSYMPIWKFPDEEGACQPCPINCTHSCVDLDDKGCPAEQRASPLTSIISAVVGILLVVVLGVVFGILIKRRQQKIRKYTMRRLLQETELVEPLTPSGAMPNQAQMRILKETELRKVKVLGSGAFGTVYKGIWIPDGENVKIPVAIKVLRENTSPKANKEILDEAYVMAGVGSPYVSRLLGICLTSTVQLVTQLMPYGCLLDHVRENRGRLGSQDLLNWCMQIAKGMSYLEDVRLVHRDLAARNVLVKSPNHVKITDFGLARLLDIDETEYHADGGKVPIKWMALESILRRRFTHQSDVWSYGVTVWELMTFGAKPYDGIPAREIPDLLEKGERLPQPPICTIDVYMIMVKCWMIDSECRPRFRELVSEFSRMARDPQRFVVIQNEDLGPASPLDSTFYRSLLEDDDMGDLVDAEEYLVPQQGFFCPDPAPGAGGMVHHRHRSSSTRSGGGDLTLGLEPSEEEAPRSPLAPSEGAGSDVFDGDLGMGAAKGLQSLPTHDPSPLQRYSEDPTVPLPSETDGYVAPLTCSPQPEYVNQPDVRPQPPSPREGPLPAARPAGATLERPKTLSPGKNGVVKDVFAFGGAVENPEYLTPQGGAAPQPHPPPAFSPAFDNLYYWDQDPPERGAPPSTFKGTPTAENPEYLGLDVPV

[3] = reduced viability of SK-BR-3 breast cancer cells – cell-based, 24 h, human, pilot screen (AID 572;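 active means viability at or below 10% of carrier control in both of two separate runs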;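 further: compound exposure lasted between 18 and 24 h rather than exactly 24 h; 100% = carrier-treated control wells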); conditions: SK-BR-3 viability, CellTiter-Glo luminescence, at 10 µM, stronger effect = lower value
[4] = HUVEC growth inhibition – cell-based, human, primary screen (AID 575); conditions: HUVEC proliferation, CellTiter-Glo luminescence, 72 h; at 10 µM; stronger effect = lower value;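 further: 100% = median of untreated cell wells with 0.1% DMSO on each plate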
[5] = H69AR cell proliferation blockers – human, duplicate replicates, primary screen (AID 580;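 active means viability at or under a set limit in both replicates, limit being median viability minus 3 SD, cut at about 48% in these data, passing the limit was not always enough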;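 further: 100% = mean luminescence of untreated wells and 0% = no signal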); conditions: H69AR lung tumor cells viability, ATP luminescence, 72 h; at 10 µM; stronger effect = lower value
[6] = MRP1 drug-resistance reversers in H69AR cells – cell-based, doxorubicin co-treatment, pilot screen (AID 601;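 active means viability loss from added drug above about 55%, and viability with drug at most 40%, in both replicates, limit read from the data, passing the limit was not always enough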); conditions: CellTiter-Glo, 72 h, at 10 µM; for differential viability (reversal): stronger effect = higher value
[7] = yeast transport mutant growth inhibition pilot in 384-well plates, post-Golgi transport modulator project (AID 636; in the data active means inhibition above about 31%); conditions: absorbance 615 nm, about 18 h, stronger effect = higher value
[8] = growth suppression of yeast trafficking mutant, preliminary HTS, modulators of trafficking downstream of Golgi apparatus project, 1536-format plate, OD 615 nm (AID 637; in the data active means inhibition above about 30%); conditions: yeast transport mutant growth, absorbance 615 nm, 18 h; stronger effect = higher value
[9] = S. cerevisiae growth inhibition in permissive medium (OD615), pilot counter-assay for S. cerevisiae lifespan shortening project, permissive growth control (AID 705;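 active means growth inhibition above 25% in both replicates, a cutoff set 3 SD above the mean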); conditions: OD615, 24 h, at 10 µM, stronger effect = higher value
[10] = S. cerevisiae growth inhibition in restrictive medium, OD615, pilot screen, restrictive growth control, yeast lifespan reduction project (AID 706;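 active means growth inhibition above a set limit, 3 SD over mean compound inhibition, in both replicates, cut at about 43% in these data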;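 further: modified DeaD lifespan yeast strain shifted to restrictive glucose medium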); conditions: OD615, 48 h, at 10 µM, stronger effect = higher value
[11] = doxorubicin toxicity protection in MRP-1 cells – H69AR cells, CellTiter-Glo, duplicate, MRP-1 activator project, pilot screen (AID 807;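 active means viability increase at or above a cutoff of the median across tested compounds plus 3 SD, cut at about 8.5% in these data, passing the limit was not always enough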;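 further: compound pretreatment 18-22 h then 72 h combined with doxorubicin; 0% = doxorubicin alone and 100% = vehicle without doxorubicin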); conditions: H69AR viability with doxorubicin, CellTiter-Glo luminescence; at 10 µM; stronger effect = higher value
[12] = viability of HCT116 without oncogenic beta-catenin – human colon tumor cells, pilot screen (AID 823;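 active means cell viability at or below a set limit in both duplicate runs, the limit being the all-compound median minus 4 SD, cut at about 23% in these data, passing the limit was not always enough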;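 further: 0% = wells killed by 20 µM Hyamine and 100% = untreated DMSO cell wells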); conditions: HCT116 beta-catenin knockout viability, CellTiter-Glo, 60 h; at 10 µM; stronger effect = lower value
[13] = viability of PTEN-null HCT116 cells – cell-based, HCT116 clonal line, CellTiter-Glo, pilot screen (AID 824;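 active means viability at or below 27.92% in each of two runs, the all-compound median minus 4 SD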;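 further: 0% = 20 µM Hyamine control and 100% = vehicle cell control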); conditions: HCT116 PTEN-deleted viability, 60 h, at 10 µM, stronger effect = lower value
[14] = RAM pathway blockade in budding yeast – dse1pr::URA3 reporter, 5-FOA selection, pilot screen (AID 869;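 active means inhibition over a set limit, the all-compound mean plus 3 SD, in both replicate runs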;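 further: 0% = DMSO wells with no growth and 100% = 10 µM 1-NA-PP1 with full growth; RAM network block rescues cells from 5-FOA so hits raise OD615 growth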); conditions: S. cerevisiae dse1pr::URA3 5-FOA growth, OD615, 2 d; at 10 µM; stronger effect = higher value; strain carries analog-sensitive mutant Cbk1 kinase
[15] = H69AR cells + 2 uM doxorubicin, measured here: viability with 2 uM doxorubicin, stronger effect = lower value
[16] = H69AR cells, compound alone cytotoxicity

SMILES	viability [1]	Her2 level [2]	viability [3]	viability [4]	viability [5]	differential viability (reversal) ([6]; H69AR cells + 2 uM doxorubicin)	viability [6, 15]	viability [6, 16]	inhibition [7]	inhibition [8]	growth inhibition [9]	growth inhibition [10]	viability increase [11]	viability [12]	viability [13]	inhibition [14]
COC(=O)Cn1c(C)nc2c(sc3nc(C)cc(C)c32)c1=O	110%	113% (inactive)	110% (inactive)	105% (inactive)	97.6% (inactive)	7.48% (inactive)	90.1%	97.6%	-4.61% (inactive)	2.79% (inactive)	–	–	–	–	–	–
Nc1nnc(SCCOc2ccccc2)s1	86.5%	80% (inactive)	86.5% (inactive)	72.1% (inactive)	97.4% (inactive)	9.2% (inactive)	88.2%	97.4%	-3.82% (inactive)	-2.73% (inactive)	–	–	–	–	–	–
O=C(CCCN1C(=O)c2ccccc2C1=O)N1CCC(c2ccccc2)C1 (stereo not drawn)	110%	108% (inactive)	110% (inactive)	114% (inactive)	96.4% (inactive)	-1.44% (inactive)	97.8%	96.4%	-5% (inactive)	0.33% (inactive)	–	–	–	–	–	–
O=C(CN1C(=O)CCSc2ccccc21)Nc1ccc2c(c1)OCO2	124%	85.5% (inactive)	124% (inactive)	97.6% (inactive)	103% (inactive)	0.09% (inactive)	103%	103%	-2.5% (inactive)	-4.13% (inactive)	–	–	–	–	–	–
O=C(COC(=O)c1ccco1)NCc1cccs1	112%	97.5% (inactive)	112% (inactive)	98.9% (inactive)	106% (inactive)	10.7% (inactive)	95.3%	106%	-7.76% (inactive)	0% (inactive)	–	–	–	–	–	–
O=C1c2ccccc2C(=O)N1OCc1ccccc1	95.5%	91.5% (inactive)	95.5% (inactive)	101% (inactive)	92.2% (inactive)	-0.76% (inactive)	92.9%	92.2%	-6.18% (inactive)	3.93% (inactive)	–	–	–	–	–	–
Clc1ccc(OCCCn2cncn2)cc1Cl	104%	99% (inactive)	104% (inactive)	92.5% (inactive)	80.2% (inactive)	-6.33% (inactive)	86.5%	80.2%	2.03% (inactive)	16.4% (inactive)	–	–	–	–	–	–
COc1ccc(-c2nc(CS(=O)CC(=O)N3CCCC3)c(C)o2)cc1 (stereo not drawn)	92.5%	91% (inactive)	92.5% (inactive)	80.8% (inactive)	83.9% (inactive)	2.07% (inactive)	81.8%	83.9%	-2.67% (inactive)	3.77% (inactive)	-4.09% (inactive)	5.46% (inactive)	-2.14% (inactive)	91.8% (inactive)	90.7% (inactive)	2.27% (inactive)
CCN(c1ccc2c(c1)OCO2)S(=O)(=O)c1cc(Br)cc2c1N(C(=O)C1CC1)CC2	131%	92.5% (inactive)	131% (inactive)	89.6% (inactive)	73.9% (inactive)	11.9% (inactive)	62%	73.9%	-10% (inactive)	3.17% (inactive)	-12.3% (inactive)	-14.7% (inactive)	-3.72% (inactive)	72.4% (inactive)	72% (inactive)	3.91% (inactive)
O=C(Oc1cc2oc(=O)c3c(c2cc1Cl)CCCC3)c1ccco1	82%	87% (inactive)	82% (inactive)	89.6% (inactive)	80.2% (inactive)	-13.1% (inactive)	93.2%	80.2%	1.28% (inactive)	-4% (inactive)	-14.7% (inactive)	-13.7% (inactive)	-3.67% (inactive)	108% (inactive)	104% (inactive)	1.97% (inactive)
CCOC(=O)c1sc(NC(=O)CSc2nnc(-c3ccco3)n2CC)c(C(=O)OCC)c1C	101%	71% (inactive)	101% (inactive)	77.5% (inactive)	74.2% (inactive)	–	–	–	-0.66% (inactive)	-0.32% (inactive)	–	–	–	–	–	–
Cn1c(=N)c(S(=O)(=O)c2ccccc2)cc2c(=O)n3ccccc3nc21	83.5%	108% (inactive)	83.5% (inactive)	83% (inactive)	75% (inactive)	–	–	–	3.87% (inactive)	31.8% (active)	–	–	–	–	–	–
Fc1ccc(C2C3=C(Nc4ncnn42)c2ccccc2OC3c2ccncc2)cc1 (stereo not drawn)	85.5%	85.5% (inactive)	85.5% (inactive)	86.7% (inactive)	78.8% (inactive)	–	–	–	-2.11% (inactive)	-3.71% (inactive)	–	–	–	–	–	–
CCOC(=O)C1CCCN(c2c(Nc3ccc(C)c(C)c3)c(=O)c2=O)C1 (stereo not drawn)	84%	99% (inactive)	84% (inactive)	91.7% (inactive)	87.6% (inactive)	–	–	–	0% (inactive)	-4.43% (inactive)	–	–	–	–	–	–
O=C(NCc1nnc(SCC(=O)N2CCC(Cc3ccccc3)CC2)o1)c1ccccc1F	85%	96.5% (inactive)	85% (inactive)	74.5% (inactive)	98.8% (inactive)	3.91% (inactive)	94.8%	98.8%	1.6% (inactive)	3.11% (inactive)	5.21% (inactive)	17.2% (inactive)	-0.76% (inactive)	90.2% (inactive)	92.2% (inactive)	1.69% (inactive)
CC[C@]1(O)C[C@@H]2CN(CCc3c([nH]c4ccccc34)[C@@](C(=O)OC)(c3cc4c(cc3OC)N(C)[C@H]3[C@@](O)(C(=O)OC)[C@H](OC(C)=O)[C@]5(CC)C=CCN6CC[C@]43[C@@H]65)C2)C1	108%	78.5% (inactive)	108% (inactive)	10.5% (active)	–	-38.2% (inactive)	55.7%	17.5%	–	–	–	–	–	–	–	–
C=CCn1c(SCC(=O)Nc2cccc(OC)c2)nnc1-c1cccnc1	92.5%	95% (inactive)	92.5% (inactive)	87.2% (inactive)	95.4% (inactive)	7.9% (inactive)	87.5%	95.4%	-6.4% (inactive)	3.33% (inactive)	-11.3% (inactive)	-8.35% (inactive)	-2.95% (inactive)	99.6% (inactive)	96.8% (inactive)	0.365% (inactive)
O=C(C1CCN(c2nnc(-n3cccc3)s2)CC1)N1CCN(Cc2ccc3c(c2)OCO3)CC1	78.5%	80.5% (inactive)	78.5% (inactive)	105% (inactive)	82% (inactive)	-3.6% (inactive)	85.6%	82%	3.59% (inactive)	1.67% (inactive)	10.4% (inactive)	10.1% (inactive)	-0.09% (inactive)	59.1% (inactive)	64.8% (inactive)	2.78% (inactive)
CCc1nc(N)nc(N)c1-c1ccc(Cl)cc1	103%	79% (inactive)	103% (inactive)	117% (inactive)	–	-59.9% (inactive)	95.8%	35.9%	–	–	–	–	–	–	–	–
CC[C@H]1OC(=O)C[C@@H](O)[C@H](C)[C@@H](O[C@@H]2O[C@H](C)C[C@H](N(C)C)[C@H]2O)[C@@H](CC=O)C[C@@H](C)C(=O)C=C[C@]2(C)O[C@H]2[C@@H]1C	162%	19.5% (active)	162% (inactive)	53.5% (inactive)	–	-6.67% (inactive)	45.8%	39.1%	–	–	–	–	–	–	–	–
CC12COC3(C(=O)Nc4ccc(Cl)cn4)CC1CCC32C (stereo not drawn)	72%	112% (inactive)	72% (inactive)	82.9% (inactive)	94.6% (inactive)	9.46% (inactive)	85.1%	94.6%	0% (inactive)	-10% (inactive)	-15.9% (inactive)	-9.37% (inactive)	-0.46% (inactive)	85.3% (inactive)	85.7% (inactive)	0.735% (inactive)
CC(=O)O[C@]1(C(C)=O)CC[C@H]2[C@@H]3C[C@H](C)C4=CC(=O)CC[C@]4(C)[C@H]3CC[C@@]21C	153%	65% (inactive)	153% (inactive)	83.3% (inactive)	–	-5.03% (inactive)	6.83%	1.8%	–	–	–	–	–	–	–	–
Cn1c(Cc2ccccc2)nnc1SCC(=O)c1ccc(Br)s1	97.5%	83.5% (inactive)	97.5% (inactive)	81.4% (inactive)	–	-4.43% (inactive)	53.9%	49.4%	-2.08% (inactive)	-5.4% (inactive)	–	–	–	–	–	–
Cc1ccc(CCNC(=O)C2CCCN2S(=O)(=O)c2ccc3c(c2)CCC(=O)N3)cc1 (stereo not drawn)	87.5%	93.5% (inactive)	87.5% (inactive)	91.8% (inactive)	101% (inactive)	4.97% (inactive)	96.2%	101%	-1.33% (inactive)	11.2% (inactive)	-8.07% (inactive)	-8.79% (inactive)	3.43% (inactive)	101% (inactive)	98.8% (inactive)	2% (inactive)
O=C(c1ccc(Br)o1)N1CCN(c2ccc3nnc(-c4ccccc4)n3n2)CC1	113%	78% (inactive)	113% (inactive)	56.6% (inactive)	75.8% (inactive)	38.7% (inactive)	37.1%	75.8%	2.82% (inactive)	-0.67% (inactive)	–	45.7% (active)	-1.47% (inactive)	45% (inactive)	38.8% (inactive)	1.29% (inactive)
C=CCSc1nnc2n(-c3ccccc3OC)c(=O)c3c4c(sc3n12)CCC4	83.5%	100% (inactive)	83.5% (inactive)	79.9% (inactive)	89.1% (inactive)	–	–	–	-0.67% (inactive)	-0.95% (inactive)	–	–	–	–	–	–
Cc1cccc(-n2c(=O)cc(N3CCN(c4ccc(F)cc4)CC3)[nH]c2=O)c1	85.5%	110% (inactive)	85.5% (inactive)	66.5% (inactive)	71.9% (inactive)	0.095% (inactive)	71.8%	71.9%	-2.13% (inactive)	-2.33% (inactive)	-12.5% (inactive)	-8.2% (inactive)	-5.2% (inactive)	79.3% (inactive)	66.1% (inactive)	4.09% (inactive)
Cc1ccc(-n2ncc3c(N4CCN(c5ccccc5)CC4)ncnc32)c(C)c1	93%	79% (inactive)	93% (inactive)	57.9% (inactive)	80.3% (inactive)	–	–	–	-2.93% (inactive)	1.94% (inactive)	–	–	–	–	–	–
